Where “and” joins values, the source holds several entries; their conditions need not be identical. Equal entries are not always repeated. The campaign covered roughly 72,000 compounds. About 1,600 (2.2%) were called active. The entries come from a sample that favours actives as a whole. Entries that show only a call come without a potency. A number with no mark means an inactive call. The call rests on the fitted dose curve; in most records, active means well fitted inhibition curve with a large enough effect; inconclusive means small, poorly fitted or top-dose-only effect; inactive means flat fitted curve, though single readings scatter.
What follows are molecules tested against Luciferin 4-monooxygenase (Photinus pyralis) (UniProt P08659) (assay: qHTS Assay for Inhibitors of Firefly Luciferase). Details: purified firefly luciferase, luminescence, 8 min; series mostly up to 57.1 µM.
Sequence of Luciferin 4-monooxygenase (Photinus pyralis) (P08659 whole entry, looked up): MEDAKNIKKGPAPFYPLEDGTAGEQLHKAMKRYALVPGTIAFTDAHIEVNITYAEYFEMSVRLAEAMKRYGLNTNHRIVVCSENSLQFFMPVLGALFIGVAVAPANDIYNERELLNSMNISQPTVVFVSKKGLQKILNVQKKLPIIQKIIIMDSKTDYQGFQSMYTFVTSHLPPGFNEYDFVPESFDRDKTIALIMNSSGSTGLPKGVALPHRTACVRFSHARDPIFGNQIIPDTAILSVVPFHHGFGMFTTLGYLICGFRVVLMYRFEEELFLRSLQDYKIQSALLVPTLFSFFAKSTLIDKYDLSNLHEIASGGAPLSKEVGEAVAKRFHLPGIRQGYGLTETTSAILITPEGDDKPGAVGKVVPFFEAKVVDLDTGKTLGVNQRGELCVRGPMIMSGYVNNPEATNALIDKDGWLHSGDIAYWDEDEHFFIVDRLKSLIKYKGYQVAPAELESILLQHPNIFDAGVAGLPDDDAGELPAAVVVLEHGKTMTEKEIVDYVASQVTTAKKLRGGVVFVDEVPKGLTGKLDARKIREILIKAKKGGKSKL
In short: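 Inhibition of light generation by firefly luciferase from ATP and luciferin was profiled with concentration-response curves per sample, ATP held at 10 uM within the enzyme's linear range. Plates were read by luminescence after an 8-minute ambient incubation.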
Further: nearly all actives have a fitted effect of over 40% in size.
Potency means the concentration at half of the fitted maximal effect.

Row | Compound | Potency | activity change, negative = inhibition
1 | CCOc1ccc(-c2nnc(-c3ccco3)o2)cc1 | 7.94 µM (active) | 
2 | COc1cccc(-c2nc3n(n2)C(c2ccccc2Cl)C(C(N)=O)=C(C)N3)c1 (stereo not given) | inactive | 
3 | CC(C)(C)NC(=O)c1cc(NC(=O)c2ccco2)cc(NC(=O)c2ccco2)c1 | inactive | 
4 | CN1C(=O)c2ccccc2C(C(=O)NCCCN2CCCC2)C1c1c[nH]c2ccccc12 (stereo not given) | inactive | 
5 | COc1ccccc1C(=O)n1nc(-c2ccccc2)nc1N | inactive | 
6 | CC1CCC(NC(=O)c2ccc(N3CCCC3=O)cc2)CC1 (stereo not given) | inactive | 
7 | Cc1cccc(NC(=O)COc2ccc(Br)cc2C)n1 | 10 µM (active) | 
8 | CCOC(=O)C1C(=O)NC(N2CCN(c3ccccc3)CC2)=NC1c1ccco1 (stereo not given) | inactive | 
9 | Cc1ccc(C(=O)COc2cccc(NC(=O)c3ccco3)c2)cc1 | inactive | 
10 | Cn1nnc(NC(=O)CSc2ncn[nH]2)n1 | inactive | 
11 | CC(=O)N1CSCC1C(=O)O (stereo not given) | inactive | 
12 | c1ccc(-c2[nH]ncc2-c2nc3ccccc3[nH]2)cc1 | inactive | 
13 | CCc1nc2ccccc2n(CCOCCOCCn2c(=O)c(CC)nc3ccccc32)c1=O | inactive | 
14 | COc1ccc(-n2ncc3c(N4CCCc5ccccc54)ncnc32)cc1 | 12.6 µM (active) | 
15 | CN1CCC2(CC1)CCN(S(=O)(=O)c1ccccc1)CC2 |  | 1.62% [at 11.4 µM]
16 | COc1ccc(-c2cc3ccc(OCc4nn[nH]n4)cc3oc2=O)cc1 | 3.16 µM (active) | 
17 | OCCCN1c2ccccc2Nc2nnc(-c3ccccc3)cc21 | 3.98 µM (active) | 
18 | COC(=O)c1cc(Cl)c(NC(=O)c2ccco2)cc1OC | inactive | 
19 | c1ccc(-n2ncc3c(N4CCCC4)ncnc32)cc1 | 5.01 µM (active) | 
20 | CCCCN(CCCC)CCC(O)c1cc2c(Cl)cc(Cl)cc2c2cc(C(F)(F)F)ccc12 (stereo not given) | inactive | 
21 | NS(=O)(=O)c1cc(Cl)c(Cl)c(S(N)(=O)=O)c1 |  | -1.68% [at 25.5 µM]
22 | CCN(C(=O)CSc1ncn[nH]1)c1cccc2ccccc12 | inactive | 
23 | CCN(Cc1ccncc1)C(=O)[C@@H](CO)c1ccccc1 | inactive | 
24 | CCc1ccc2oc(-c3ccc(N)cc3)nc2c1 | 2 µM (active) | 
25 | O=C(Nc1ccc2c(c1)OCCO2)c1ccncc1 | inactive | 
26 | C[N+](C)(C)CCCCCNCC12CC3CC(CC(C3)C1)C2 | inactive | 
27 | CN(C)/C=C1/C(=O)Nc2ccccc21 | inactive | 

Row | Compound | Potency | activity change, negative = inhibition
28 | CCOc1ccc(N=C2SC(C(=O)O)CC(=O)N2C)cc1 (stereo not given) | inactive | 
29 | CN1CCN(CC(=O)Nc2sc3c(c2C#N)CCC(C(C)(C)C)C3)CC1 (stereo not given) | inactive | 
30 | Cc1nn(C(=O)c2ccoc2C)c(N)c1-c1ccccc1 | 25.1 µM (active) | 
31 | CN1CCN(S(=O)(=O)c2ccc(NC(=O)C3CCCO3)cc2)CC1 (stereo not given) | inactive | 
32 | Cc1ccc(OCC(=O)Nc2ccc(-c3nnc(-c4ccco4)o3)cc2)cc1 | inactive | 
33 | COc1ccc(C(=O)Cn2nnc(-c3ccc(N4CCOCC4)cc3)n2)cc1OC | 10 µM (active) | 
34 | CCCC(=O)Nc1cccc(-c2cn3ccsc3n2)c1 | 15.8 µM (active) | 
35 | COc1ccc(CCNC(=O)c2ccco2)cc1 | inactive | 
36 | CCOc1cc(NC(=O)c2ccco2)c(OCC)cc1NC(=O)COc1ccccc1 | inactive | 
37 | COc1ccc2[nH]c3c(=O)n(Cc4ccco4)cnc3c2c1 | inactive | 
38 | CC(=O)/C(C)=N\O | inactive | 
39 | O=C(O)c1ccc(C(=O)O)c2c(C(=O)O)ccc(C(=O)O)c12 |  | -2.88% [at 11.4 µM]
40 | CCCn1c(SCC(=O)Nc2c(C)cccc2C)nnc1C(C)C | inactive | 
41 | CCOc1cc2c(cc1OCC)C(C(=O)O)C(c1ccc(OC)c(O)c1)N(C)C2=O (stereo not given) | inactive | 
42 | CCOc1ccc(N2C(=O)CC(N(O)c3ccccc3)C2=O)cc1 (stereo not given) | inactive | 
43 | C[C@@H]1C[C@H]2[C@@H]3C[C@H](F)C4=CC(=O)C=C[C@@]4(C)[C@]3(F)[C@H](O)C[C@]2(C)[C@@]1(O)C(=O)CO | inactive | 
44 | c1ccc2[nH]c(-c3nc4ccccc4[nH]3)nc2c1 | 2.51 µM (active) | 
45 | CCn1c(=N)n(CC(=O)c2cccc(OC)c2)c2ccccc21 | inactive | 
46 | O=C1C[C@@H](O)[C@@H](O)[C@H]2[C@@H]3C(=O)N(Cc4ccc5c(c4)OCO5)C(=O)[C@@H]3CC[C@H]12 |  | 1.52% [at 11.4 µM] and -0.708% [at 11.4 µM]
47 | COc1ccc(Oc2ncc3nc(-c4ccc(F)cc4)c(=O)n(C)c3n2)cc1 |  | 0.178% [at 11.4 µM]
48 | CCc1cccc(C)c1NC(=O)CSc1nnc(-c2ccco2)n1N | inactive | 
49 | Cc1ccsc1C(=O)OCC(=O)c1cc2ccccc2o1 | inactive | 
50 | CCOc1ccc(-c2nnn(CC(=O)N3CCN(c4ccc(F)cc4)CC3)n2)cc1OCC | inactive | 
51 | CC(NCCO)C(=O)C12CC3CC(CC(C3)C1)C2 (stereo not given) | inactive | 
52 | COc1cccc(OC)c1C(=O)Nc1nnc(C(C)C)s1 | inactive | 
53 | Cc1ccnc(N2CCCC(C(=O)Nc3cc(F)ccc3C)C2)n1 (stereo not given) | inactive | 
54 | CCOC(=O)c1cc2sccc2n1Cc1ccc(C#N)cc1 | inactive | 

Row | Compound | Potency | activity change, negative = inhibition
55 | COC(=O)c1cn(-c2ccccc2)nc1-c1cccnc1 | inactive | 
56 | COc1ccccc1CNc1ccnc(-c2c(C)noc2C)n1 |  | -0.167% [at 2.29 µM]
57 | COc1ccc(CCn2c(NCCCN3CCOCC3)nc3c2c(=O)[nH]c(=O)n3C)cc1 | inactive | 
58 | CCOc1cc(C)c(Cl)cc1S(=O)(=O)n1nnc2ccccc21 | inactive | 
59 | CCN1C(=O)c2cccc3c(N)ccc1c23 | inactive | 
60 | COc1ccccc1Nc1ncc(C(C)=O)c(C)n1 | inactive | 
61 | CN1CCN(S(=O)(=O)c2ccc(NC(=O)c3ccco3)cc2)CC1 | inactive | 
62 | CN(c1ccccc1)c1ccc(/C=c2\s/c(=C(/C#N)C(=O)C(C)(C)C)n(Cc3ccco3)c2=O)cc1 | inactive | 
63 | COC(=O)c1ccc2c(=O)n(CC3CCCO3)c(=S)[nH]c2c1 (stereo not given) | inactive | 
64 | COc1ccc(NC(=O)c2cccc(NC(=O)c3ccco3)c2)c(OC)c1 | inactive | 
65 | COc1ccc2[nH]c3ccc(OC)cc3c2c1 | 20 µM (active) | 
66 | O=C(c1cn(-c2ccccc2)nc1-c1cccnc1)N1CCCCC1 | inactive | 
67 | CC(C)C(=O)N1CCN(c2nc(-c3ccccc3)c3c(c2C#N)CC(C)(C)OC3)CC1 | inactive | 
68 | CCOC(=O)c1nnn(-c2nonc2OC)c1-c1ccccc1 | inactive | 
69 | CCOc1ccc(OCc2ccc(C(=O)Nc3cccc(C)n3)o2)cc1 | inactive | 
70 | CCN1C(=O)/C(=C2\SC(N3CCCCC3)=NC2=O)c2ccccc21 | 6.31 µM (active) | 
71 | O=C(NCc1cccnc1)c1cn(-c2ccccc2)nc1-c1cccs1 | 10 µM (active) | 
72 | CCOc1ccc(-c2nnn(CC(=O)N3CCN(c4ccc(OC)cc4)CC3)n2)cc1OCC | inactive | 
73 | C=CCn1c(SCc2nnc(-c3ccccc3)o2)nnc1C(O)c1ccccc1 (stereo not given) | inactive | 
74 | CCc1nnc(NC(=O)c2cccs2)s1 | inactive | 
75 | CCn1ccnc1C[C@@H]1COc2ccccc2O1 | inactive | 
76 | O=S(=O)(O)c1nc2ccccc2n1Cc1ccc(Cl)cc1Cl | inactive | 
77 | O=C(Nc1ccccc1C(F)(F)F)c1cc(-c2ccc(O)cc2)on1 | inactive | 
78 | C=CCSc1nc2ccccc2[nH]1 | inactive | 
79 | CC(=O)c1nc(N2C(=O)C3CC=C(C)CC3C2=O)sc1C (stereo not given) | inactive | 
80 | CCN1C(=O)/C(=C\N2CCN(c3ccccc3)CC2)SC1=S | inactive | 
81 | CC(C)CNC(=O)c1cc(-c2ccc(Br)cc2)on1 | inactive | 

Row | Compound | Potency | activity change, negative = inhibition
82 | COc1cc(OC)c(C(=O)Nc2ccc(N(C)C)cc2)cc1OC | 15.8 µM (active) | 
83 | CC(=O)N1CCC2(CCCN(Cc3ccccc3)C2)CC1 |  | -1.06% [at 11.4 µM]
84 | CCc1cccc2c3c([nH]c12)C(CC)(CC(=O)O)OCC3 (stereo not given) | inactive | 
85 | O=C1c2cccnc2C(Nc2ccc(S(=O)(=O)N3CCCCCC3)cc2)N1Cc1ccccc1 (stereo not given) | inactive | 
86 | CCC(=O)Oc1cccc(C(=O)Nc2ccc(-c3nnc(-c4ccco4)o3)cc2)c1 | inactive | 
87 | Cc1ccnc(NC(=O)c2ccc(NC(=O)c3ccco3)cc2)c1 | 25.1 µM (active) | 
88 | COc1ccc2[nH]c3cc4c(=O)c5cc(OC)ccc5[nH]c4cc3c(=O)c2c1 |  | -0.432% [at 11.4 µM]
89 | Cc1cc(C)n2nc(C(=O)Oc3ccc4c(c3)OCO4)nc2n1 | inactive | 
90 | CCOc1nc(-c2ccc(OC)cc2)ccc1-c1noc(-c2cc(OC)c(OC)c(OC)c2)n1 | inactive | 
91 | O=C(Nc1ccc(Cl)cn1)Nc1cccs1 | inactive | 
92 | CCOC(=O)C1C(=O)C=C(c2ccc(OC)cc2)CC1c1ccco1 (stereo not given) | 25.1 µM (active) | 
93 | Cc1occc1C(=O)N1CCCc2ccccc21 | inactive | 
94 | COC(=O)c1cn(C)c2ccc(S(=O)(=O)N3CC(C)CC(C)C3)cc2c1=O (stereo not given) | inactive | 
95 | c1ccc(COc2nsnc2N2CCOCC2)cc1 | inactive | 
96 | COc1cccc(NS(=O)(=O)c2ccc3[nH]cc(C(=O)NCCCOC(C)C)c(=O)c3c2)c1 | inactive | 
97 | Cc1cccc(NC(=O)COc2ccccc2C)n1 | inactive | 
98 | Cc1ccsc1C(=O)OCC(=O)c1cc(C)n(CC2CCCO2)c1C (stereo not given) | 1 µM (active) | 
99 | CC1CCC(NS(=O)(=O)c2ccc3c(c2)n(C)c(=O)c(=O)n3C)CC1 (stereo not given) | inactive | 
100 | Cc1nc2cc(S(=O)(=O)C(F)(F)F)ccc2s1 | inactive | 
101 | CCCC(=O)N(CCc1ccccc1)Cc1nc2ccccc2c(=O)[nH]1 | inactive | 
102 | O=C(O)C1CCN(c2ncnc3ccc(-c4ccccc4C(F)(F)F)cc23)CC1 |  | 0.203% [at 2.29 µM]
103 | O=C(Nc1ccc2c(c1)OCCO2)C1CCCN(c2ncccn2)C1 (stereo not given) | 10 µM (active) | 
104 | O=C(c1ccco1)N1CCC[C@@]2(CCN(Cc3nccs3)C2)C1 |  | 2.02% [at 11.4 µM]
105 | COC(=O)c1ccc(NC(=O)c2ccco2)cc1 | 20 µM (active) | 

Reference: PubChem BioAssay AID411 (National Center for Advancing Translational Sciences (NCATS), 2006)
